# Laboratory results taken from PubChem BioAssay (EPA / NIEHS).
# Active and inactive are the calls of the source. Rule for the calls: active = hit-call score of the fitted dose curve at least 0.9, where 1 is the maximum; inactive = score below 0.9.
# Assays:
# [1] = read-out: Cyclin D1 (CCND1), CCND1 (gene 595); experiment: LTEA_HepaRG_CCND1: Life Technologies and Expression Analysis (LTEA) Assay for Cyclin D1 (CCND1) using HepaRG (AID 2283451); settings: mRNA level, 48 h; actives raise or lower the signal;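 for AC50: TaqMan qRT-PCR transcript level normalised to ACTB GAPDH and POLR2A housekeeping genes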
# Summary of the method: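 Differentiated human HepaRG cells in serum-free induction medium were exposed 48 h to eight half-log concentrations up to 100 uM in 0.5% DMSO; mRNA quantified by TaqMan qRT-PCR, normalized to ACTB, GAPDH, POLR2A, fitted bidirectionally versus DMSO.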
# [2] = read-out: catalase (CAT), CAT (gene 847); experiment: LTEA_HepaRG_CAT: Life Technologies and Expression Analysis (LTEA) Assay for catalase (CAT) using HepaRG (AID 2283452); settings: mRNA level, 48 h; actives raise or lower the signal;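 for AC50: TaqMan qRT-PCR signal normalized to ACTB GAPDH and POLR2A housekeeping genes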
# Summary of the method: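 Expression of CAT was quantified by TaqMan qRT-PCR with ACTB/GAPDH/POLR2A normalization after 48 h chemical exposure of HepaRG. Eight-point half-log series, top 100 uM, in 0.5% DMSO; gain or loss fitted against vehicle.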
# [3] = read-out: flavin-containing dimethylaniline monooxygenases 3 (FMO3), FMO3 (gene 2328); experiment: LTEA_HepaRG_FMO3: Life Technologies and Expression Analysis (LTEA) Assay for flavin-containing dimethylaniline monooxygenases 3 (FMO3) using HepaRG (AID 2283453); settings: mRNA level, 48 h; actives raise or lower the signal
# Summary of the method: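 Eight-point concentration-response in serum-free HepaRG cultures (top 100 uM, 0.5% DMSO, 48 h). Read-out: FMO3 mRNA level normalized to three endogenous control genes, fitted bidirectionally versus vehicle.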
# [4] = read-out: Cytochrome P450 (CYP1A1), CYP1A1 (gene 1543); experiment: LTEA_HepaRG_CYP1A1: Life Technologies and Expression Analysis (LTEA) Assay for Cytochrome P450 (CYP1A1) using HepaRG (AID 2283454); settings: mRNA level, 48 h; actives raise or lower the signal
# Summary of the method: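 Differentiated HepaRG cells in serum-free induction medium were exposed in duplicate for 48 h to eight half-log concentrations up to 100 uM in 0.5% DMSO. CYP1A1 mRNA was quantified by TaqMan qRT-PCR, normalized to ACTB, GAPDH and POLR2A.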
# [5] = read-out: CFLAR gene, CFLAR (gene 8837); experiment: LTEA_HepaRG_CFLAR: Life Technologies and Expression Analysis (LTEA) Assay for CFLAR gene using HepaRG (AID 2283455); settings: mRNA level, 48 h; actives raise or lower the signal
# Summary of the method: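 Transcript level by qRT-PCR (normalized to ACTB, GAPDH and POLR2A) after 48 h chemical exposure of HepaRG cells, top concentration 100 uM with half-log steps, 0.5% DMSO vehicle, duplicates; fitted bidirectionally against DMSO baseline.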
# [6] = read-out: Forkhead box O1 (FOXO1), FOXO1 (gene 2308); experiment: LTEA_HepaRG_FOXO1: Life Technologies and Expression Analysis (LTEA) Assay for Forkhead box O1 (FOXO1) using HepaRG (AID 2283456); settings: mRNA level, 48 h; actives raise or lower the signal
# Summary of the method: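 FOXO1 transcript quantified by qRT-PCR after 48 h chemical exposure (top 100 uM, half-log steps, 0.5% DMSO) of HepaRG cells, housekeeping-normalized (ACTB/GAPDH/POLR2A). Changes fitted in both directions relative to vehicle.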
# [7] = read-out: growth arrest and DNA damage 45 (GADD45A), GADD45A (gene 1647); experiment: LTEA_HepaRG_GADD45A: Life Technologies and Expression Analysis (LTEA) Assay for growth arrest and DNA damage 45 (GADD45A) using HepaRG (AID 2283458); settings: mRNA level, 48 h; actives raise or lower the signal
# Summary of the method: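 Eight-point concentration-response in HepaRG cells: 48 h chemical exposure, 0.5% DMSO vehicle, top dose 100 uM. Normalized qRT-PCR mRNA readout with bidirectional fitting relative to DMSO.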
# [8] = read-out: Forkhead box O3 (FOXO3), FOXO3 (gene 2309); experiment: LTEA_HepaRG_FOXO3: Life Technologies and Expression Analysis (LTEA) Assay for Forkhead box O3 (FOXO3) using HepaRG (AID 2283459); settings: mRNA level, 48 h; actives raise or lower the signal
# Summary of the method: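 FOXO3 transcript measured by qRT-PCR (normalized to ACTB, GAPDH, POLR2A) after 48 h exposure of HepaRG cells in serum-free induction medium. Duplicates, eight half-log concentrations up to 100 uM, 0.5% DMSO; gain or loss fitted against DMSO.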
# [9] = read-out: ABC Transporter (ABCB1), ABCB1 (gene 5243); experiment: LTEA_HepaRG_ABCB1: Life Technologies and Expression Analysis (LTEA) Assay for ABC Transporter (ABCB1) using HepaRG (AID 2283460); settings: mRNA level, 48 h; actives raise or lower the signal
# Summary of the method: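 ABCB1 transcript level measured by TaqMan qRT-PCR against three housekeeping genes after 48 h chemical exposure of differentiated HepaRG cells. Top concentration 100 uM, half-log steps, eight points, 0.5% DMSO vehicle; bidirectional fit relative to DMSO.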
# [10] = CEETOX_H295R_TESTO: CeeTox H295R High-throughput Steroidogenesis Assay for Testosterone (TESTO) (AID 2283457); settings: actives raise or lower the signal;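 for AC50: cells exposed to chemicals for 48 h before medium collection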
# Summary of the method: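 H295R human adrenal cells in DMEM/F12 with ITS+ and Nu-Serum, exposed to chemicals for 48 h. Testosterone in medium measured by MTBE extraction, reverse-phase HPLC-MS/MS; bidirectional fit versus DMSO baseline. MTT viability checked in same wells.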
compound,measurement,setting,value
CCN(C(=O)c1cc(C)cc(OC[C@H](C)Nc2ccncc2)c1)C(C)C,outcome,[1],inactive
same,AC50,[2],33.8 µM (active)
same,AC50,[3],50.7 µM (active)
same,AC50,[4],19.5 µM (active)
same,outcome,[5],inactive
same,outcome,[6],inactive
same,AC50,[7],0.232 µM (active)
same,outcome,[8],inactive
same,outcome,[9],inactive
COC(=O)c1c(Cl)c(Cl)c(C(=O)OC)c(Cl)c1Cl,outcome,[1],inactive
same,outcome,[2],inactive
same,outcome,[3],inactive
same,AC50,[4],50 µM (active)
same,outcome,[5],inactive
same,outcome,[6],inactive
same,outcome,[7],inactive
same,outcome,[8],inactive
same,outcome,[9],inactive
COCCOCCOCCOC,outcome,[1],inactive
same,outcome,[2],inactive
same,outcome,[3],inactive
same,outcome,[4],inactive
same,outcome,[5],inactive
same,outcome,[6],inactive
same,outcome,[7],inactive
same,outcome,[8],inactive
same,outcome,[9],inactive
O=C1CCC(N2C(=O)c3ccccc3C2=O)C(=O)N1 (stereo unspecified),outcome,[1],inactive
same,outcome,[2],inactive
same,outcome,[3],inactive
same,AC50,[4],67.7 µM (active)
same,outcome,[5],inactive
same,outcome,[6],inactive
same,outcome,[7],inactive
same,outcome,[8],inactive
same,outcome,[9],inactive
Clc1nc(Cl)c(Cl)c(Cl)c1Cl,outcome,[1],inactive
same,outcome,[2],inactive
same,outcome,[3],inactive
same,AC50,[4],74.4 µM (active)
same,outcome,[5],inactive
same,outcome,[6],inactive
same,outcome,[7],inactive
same,outcome,[8],inactive
same,outcome,[9],inactive
COC(=O)CC(=O)OC,outcome,[1],inactive
same,outcome,[2],inactive
same,outcome,[3],inactive
same,AC50,[4],50 µM (active)
same,outcome,[5],inactive
same,outcome,[6],inactive
same,outcome,[7],inactive
same,outcome,[8],inactive
same,outcome,[9],inactive
O=c1[nH]c2ccc(S(=O)CCN3CCC(Cc4ccc(F)cc4)CC3)cc2o1 (stereo unspecified),outcome,[1],inactive
same,AC50,[2],67.3 µM (active)
same,AC50,[3],72.9 µM (active)
same,AC50,[4],59 µM (active)
same,outcome,[5],inactive
same,outcome,[6],inactive
same,outcome,[7],inactive
same,outcome,[8],inactive
same,outcome,[9],inactive
O=C(O)c1cccc(N(Cc2cccnc2)c2ccc(OC(F)F)c(OC(F)F)c2)c1,outcome,[1],inactive
same,outcome,[2],inactive
same,outcome,[3],inactive
same,AC50,[4],50 µM (active)
same,outcome,[5],inactive
same,outcome,[6],inactive
same,outcome,[10],inactive
same,outcome,[7],inactive
same,outcome,[8],inactive
same,AC50,[9],50 µM (active)
Cn1c(=O)cc(Oc2ccc(F)cc2F)c2cnc(NCC(C)(C)O)nc21,AC50,[1],17 µM (active)
same,outcome,[2],inactive
same,outcome,[3],inactive
same,AC50,[4],11.9 µM (active)
same,outcome,[5],inactive
same,outcome,[6],inactive
same,outcome,[7],inactive
same,outcome,[8],inactive
same,outcome,[9],inactive
C1N2CN3CN1CN(C2)C3,outcome,[1],inactive
same,outcome,[2],inactive
same,outcome,[3],inactive
same,AC50,[4],51 µM (active)
same,outcome,[5],inactive
same,outcome,[6],inactive
same,outcome,[7],inactive
same,outcome,[8],inactive
same,outcome,[9],inactive
COC(=O)c1ccccc1O,outcome,[1],inactive
same,outcome,[2],inactive
same,outcome,[3],inactive
same,outcome,[4],inactive
same,outcome,[5],inactive
same,outcome,[6],inactive
same,outcome,[7],inactive
same,outcome,[8],inactive
same,outcome,[9],inactive
CCCC(=O)OCC,outcome,[1],inactive
same,outcome,[2],inactive
same,outcome,[3],inactive
same,AC50,[4],50 µM (active)
same,outcome,[5],inactive
same,outcome,[6],inactive
same,outcome,[7],inactive
same,outcome,[8],inactive
same,outcome,[9],inactive
CC(C)CCCCCCCOC(=O)CCCCC(=O)OCCCCCCCC(C)C,outcome,[1],inactive
same,outcome,[2],inactive
same,outcome,[3],inactive
same,AC50,[4],50 µM (active)
same,outcome,[5],inactive
same,outcome,[6],inactive
same,outcome,[7],inactive
same,outcome,[8],inactive
same,outcome,[9],inactive
C1=CCCC=CCCC=CCC1,outcome,[1],inactive
same,outcome,[2],inactive
same,outcome,[3],inactive
same,outcome,[4],inactive
same,outcome,[5],inactive
same,outcome,[6],inactive
same,outcome,[7],inactive
same,outcome,[8],inactive
same,outcome,[9],inactive
CC(C)(O)c1coc(S(=O)(=O)NC(=O)Nc2c3c(cc4c2CCC4)CCC3)c1,outcome,[1],inactive
same,outcome,[2],inactive
same,outcome,[3],inactive
same,AC50,[4],50 µM (active)
same,outcome,[5],inactive
same,outcome,[6],inactive
same,outcome,[7],inactive
same,outcome,[8],inactive
same,outcome,[9],inactive
CCOCCOCCOCCO,outcome,[1],inactive
same,outcome,[2],inactive
same,outcome,[3],inactive
same,outcome,[4],inactive
same,outcome,[5],inactive
same,outcome,[6],inactive
same,outcome,[7],inactive
same,outcome,[8],inactive
same,outcome,[9],inactive
Cc1[nH]cnc1C[C@H]1CCc2c(C)c3ccccc3n2C1=O,AC50,[1],79.7 µM (active)
same,AC50,[2],24.3 µM (active)
same,AC50,[3],32 µM (active)
same,AC50,[4],10.7 µM (active)
same,AC50,[5],79.9 µM (active)
same,AC50,[6],75.4 µM (active)
same,AC50,[7],62 µM (active)
same,outcome,[8],inactive
same,AC50,[9],68.5 µM (active)
O=C1CCCCCN1,outcome,[1],inactive
same,outcome,[2],inactive
same,outcome,[3],inactive
same,outcome,[4],inactive
same,outcome,[5],inactive
same,outcome,[6],inactive
same,outcome,[7],inactive
same,outcome,[8],inactive
same,outcome,[9],inactive
CCCCC(CC)COC(=O)CCCCCCCCC(=O)OCC(CC)CCCC (stereo unspecified),outcome,[1],inactive
same,outcome,[2],inactive
same,outcome,[3],inactive
same,outcome,[4],inactive
same,outcome,[5],inactive
same,outcome,[6],inactive
same,outcome,[7],inactive
same,outcome,[8],inactive
same,outcome,[9],inactive
CCCCCCCCCCCCCCCO,outcome,[1],inactive
same,outcome,[2],inactive
same,outcome,[3],inactive
same,AC50,[4],30.8 µM (active)
same,outcome,[5],inactive
same,outcome,[6],inactive
same,outcome,[7],inactive
same,outcome,[8],inactive
same,outcome,[9],inactive
C=CCCCCCCCCC(=O)O,outcome,[1],inactive
same,outcome,[2],inactive
same,outcome,[3],inactive
same,AC50,[4],50 µM (active)
same,outcome,[5],inactive
same,outcome,[6],inactive
same,outcome,[7],inactive
same,outcome,[8],inactive
same,outcome,[9],inactive
Cc1c(-c2cccnc2)c2ccccc2n1CCCCC(=O)O,outcome,[1],inactive
same,outcome,[2],inactive
same,outcome,[3],inactive
same,AC50,[4],37.2 µM (active)
same,outcome,[5],inactive
same,outcome,[6],inactive
same,outcome,[7],inactive
same,outcome,[8],inactive
same,outcome,[9],inactive
CC[C@H](C)C(=O)O[C@H]1C[C@@H](C)C=C2C=C[C@H](C)[C@H](CC[C@@H]3C[C@@H](O)CC(=O)O3)[C@H]21,outcome,[1],inactive
same,outcome,[2],inactive
same,outcome,[3],inactive
same,AC50,[4],24.4 µM (active)
same,outcome,[5],inactive
same,outcome,[6],inactive
same,outcome,[7],inactive
same,outcome,[8],inactive
same,AC50,[9],12.7 µM (active)
Cc1ccc(S(=O)(=O)O)cc1C,outcome,[1],inactive
same,outcome,[2],inactive
same,outcome,[3],inactive
same,AC50,[4],74.3 µM (active)
same,outcome,[5],inactive
same,outcome,[6],inactive
same,outcome,[7],inactive
same,outcome,[8],inactive
same,outcome,[9],inactive
CC(C)=CCCC(C)CCO (stereo unspecified),outcome,[1],inactive
same,outcome,[2],inactive
same,outcome,[3],inactive
same,AC50,[4],62.2 µM (active)
same,outcome,[5],inactive
same,outcome,[6],inactive
same,outcome,[7],inactive
same,outcome,[8],inactive
same,outcome,[9],inactive
Fc1ccccc1[C@@H](F)COC1CCC(Nc2ncnc3[nH]ncc23)CC1 (stereo partly specified),AC50,[1],86.4 µM (active)
same,AC50,[2],37.3 µM (active)
same,AC50,[3],31.9 µM (active)
same,AC50,[4],94.7 µM (active)
same,outcome,[5],inactive
same,AC50,[6],82.1 µM (active)
same,outcome,[10],inactive
same,outcome,[7],inactive
same,outcome,[8],inactive
same,AC50,[9],50 µM (active)
Oc1ccc2c(c1)-c1ccccc1C2,outcome,[1],inactive
same,outcome,[2],inactive
same,outcome,[3],inactive
same,AC50,[4],10.5 µM (active)
same,outcome,[5],inactive
same,outcome,[6],inactive
same,AC50,[10],38.5 µM (active)
same,outcome,[7],inactive
same,outcome,[8],inactive
same,outcome,[9],inactive
Cc1ccc(N)cc1O,outcome,[1],inactive
same,outcome,[2],inactive
same,outcome,[3],inactive
same,AC50,[4],26.4 µM (active)
same,outcome,[5],inactive
same,outcome,[6],inactive
same,outcome,[10],inactive
same,outcome,[7],inactive
same,outcome,[8],inactive
same,outcome,[9],inactive
